Results reported in PubChem BioAssay AID1159580 (chemical genetic matrix, 2015).
The whole screen tested about 5,500 compounds, of which about 2,000 (36%) were called active. About 18% were inconclusive and are not listed. Cut-off read from the data, not from the text of the source: active = normalized growth mostly below about 0.91 (no sharp cut-off); inconclusive = no clear call, values can overlap the other calls; inactive = mostly above about 0.92. The list shows a part of the results.

Test: chemical genetic growth profiling, strain panel (AID 1159580);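 note: tested at 20 µM; growth read once vehicle control cultures reached saturation at 30 °C; 1 = growth at the plate median or of vehicle wells; lower values mean less growth of the strain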
Conditions: growth OD

Measured: normalized growth

COc1cc(-c2coc3cc(O[C@@H]4O[C@H](CO)[C@@H](O)[C@H](O)[C@H]4O)c(OC)c(O)c3c2=O)cc(O)c1OC
inactive: S. cerevisiae deletion strains, locus YJR066W, strain TOR1, hits give low values 0.988 | S. cerevisiae deletion strains, locus YKL009W, strain mrt4, hits give low values 1.02 | S. cerevisiae deletion strains, locus YKL068W, hits give low values 0.995 | S. cerevisiae deletion strains, locus YKL085W, strain MDH1 (second series), hits give low values 0.997 | S. cerevisiae deletion strains, locus YKL085W, strain MDH1, hits give low values 0.997 | S. cerevisiae deletion strains, locus YKL160W, strain elf1, hits give low values 0.993 | S. cerevisiae deletion strains, locus YKR001C, strain vps1, hits give low values 1.01 | S. cerevisiae deletion strains, locus YKR026C, strain gcn3, hits give low values 0.997 | S. cerevisiae deletion strains, locus YKR091W, strain srl3, hits give low values 1 | S. cerevisiae deletion strains, locus YLL001W, strain dnm1, hits give low values 0.965 | S. cerevisiae deletion strains, locus YLL026W, hits give low values 0.995 | S. cerevisiae deletion strains, locus YLL041C, strain sdh2, hits give low values 1 | S. cerevisiae deletion strains, locus YLR027C, strain aat2, hits give low values 0.997 | S. cerevisiae deletion strains, locus YLR039C, strain RIC1, hits give low values 1.02 | S. cerevisiae deletion strains, locus YLR058C, strain SHM2, hits give low values 1.01 | S. cerevisiae deletion strains, locus YLR102C, strain apc9, hits give low values 0.994 | S. cerevisiae deletion strains, locus YLR113W, strain HOG1, hits give low values 0.975 | S. cerevisiae deletion strains, locus YLR221C, strain rsa3, hits give low values 0.993 | S. cerevisiae deletion strains, locus YLR258W, strain gsy2, hits give low values 0.984 | S. cerevisiae deletion strains, locus YLR262C, strain YPT6 (second series), hits give low values 1 | S. cerevisiae deletion strains, locus YLR262C, strain YPT6, hits give low values 1 | S. cerevisiae deletion strains, locus YLR268W, strain sec22, hits give low values 1.03 | S. cerevisiae deletion strains, locus YLR320W, strain mms22, hits give low values 0.986 | S. cerevisiae deletion strains, locus YLR330W, strain CHS5, hits give low values 1.01 | S. cerevisiae deletion strains, locus YLR342W, strain FKS1 (second series), hits give low values 1.05 | S. cerevisiae deletion strains, locus YLR342W, strain FKS1, hits give low values 0.994 | S. cerevisiae deletion strains, locus YLR357W, strain rsc2, hits give low values 0.956 | S. cerevisiae deletion strains, locus YLR370C, strain arc18, hits give low values 1 | S. cerevisiae deletion strains, locus YLR371W, strain rom2, hits give low values 1.01 | S. cerevisiae deletion strains, locus YLR384C, strain iki3, hits give low values 0.988 | S. cerevisiae deletion strains, locus YLR418C, strain cdc73, hits give low values 1.02 | S. cerevisiae deletion strains, locus YML016C, strain PPZ1, hits give low values 0.981 | S. cerevisiae deletion strains, locus YML032C, strain rad52, hits give low values 1.01 | S. cerevisiae deletion strains, locus YML120C, strain ndi1, hits give low values 0.99 | S. cerevisiae deletion strains, locus YML124C, strain tub3, hits give low values 0.99 | S. cerevisiae deletion strains, locus YMR058W, strain fet3, hits give low values 0.998 | S. cerevisiae deletion strains, locus YMR078C, strain ctf18, hits give low values 0.981 | S. cerevisiae deletion strains, locus YMR125W, strain sto1, hits give low values 0.99 | S. cerevisiae deletion strains, locus YMR129W, hits give low values 0.996 | S. cerevisiae deletion strains, locus YMR205C, strain PFK2, hits give low values 0.981 | S. cerevisiae deletion strains, locus YMR223W, strain ubp8, hits give low values 1 | S. cerevisiae deletion strains, locus YMR231W, strain pep5, hits give low values 0.997 | S. cerevisiae deletion strains, locus YMR307W, strain GAS1, hits give low values 1.04 | S. cerevisiae deletion strains, locus YNL067W, strain RPL9B, hits give low values 0.994 | S. cerevisiae deletion strains, locus YNL071W, strain lat1, hits give low values 1.01 | S. cerevisiae deletion strains, locus YNL128W, strain TEP1, hits give low values 1.01 | S. cerevisiae deletion strains, locus YNL183C, strain NPR1, hits give low values 0.962 | S. cerevisiae deletion strains, locus YNL209W, strain ssb2, hits give low values 0.989 | S. cerevisiae deletion strains, locus YNL233W, strain BNI4, hits give low values 1 | S. cerevisiae deletion strains, locus YNL248C, strain rpa49, hits give low values 0.988 | S. cerevisiae deletion strains, locus YNL250W, strain rad50, hits give low values 0.964 | S. cerevisiae deletion strains, locus YNL271C, strain bni1, hits give low values 0.978 | S. cerevisiae deletion strains, locus YNL298W, strain CLA4, hits give low values 0.989 | S. cerevisiae deletion strains, locus YNL307C, strain MCK1, hits give low values 0.99 | S. cerevisiae deletion strains, locus YNL322C, strain KRE1 (second series), hits give low values 0.977 | S. cerevisiae deletion strains, locus YNR049C, strain mso1, hits give low values 1.01 | S. cerevisiae deletion strains, locus YNR052C, strain pop2, hits give low values 0.964 | S. cerevisiae deletion strains, locus YOL012C, strain htz1 0.807 | S. cerevisiae deletion strains, locus YOL147C, strain pex11, hits give low values 1.01 | S. cerevisiae deletion strains, locus YOR001W, strain rrp6, hits give low values 0.948 | S. cerevisiae deletion strains, locus YOR061W, strain CKA2, hits give low values 0.999 | S. cerevisiae deletion strains, locus YOR069W, strain VPS5, hits give low values 0.986 | S. cerevisiae deletion strains, locus YOR070C, strain gyp1, hits give low values 1.01 | S. cerevisiae deletion strains, locus YOR080W, strain dia2, hits give low values 0.988 | S. cerevisiae deletion strains, locus YOR083W, strain WHI5, hits give low values 1.02 | S. cerevisiae deletion strains, locus YOR106W, strain vam3, hits give low values 0.98 | S. cerevisiae deletion strains, locus YOR136W, strain idh2, hits give low values 0.992 | S. cerevisiae deletion strains, locus YOR144C, strain elg1, hits give low values 0.996 | S. cerevisiae deletion strains, locus YOR184W, strain ser1, hits give low values 1.05 | S. cerevisiae deletion strains, locus YOR231W, strain MKK1, hits give low values 1.05 | S. cerevisiae deletion strains, locus YOR265W, strain rbl2, hits give low values 1.01 | S. cerevisiae deletion strains, locus YOR270C, strain vph1, hits give low values 1.02 | S. cerevisiae deletion strains, locus YOR290C, strain snf2, hits give low values 1 | S. cerevisiae deletion strains, locus YOR316C, strain cot1, hits give low values 0.985 | S. cerevisiae deletion strains, locus YPL051W, strain arl3, hits give low values 0.961 | S. cerevisiae deletion strains, locus YPL055C, strain LGE1, hits give low values 1.05 | S. cerevisiae deletion strains, locus YPL078C, strain atp4, hits give low values 0.993 | S. cerevisiae deletion strains, locus YPL106C, strain sse1, hits give low values 0.962 | S. cerevisiae deletion strains, locus YPL240C, strain hsp82, hits give low values 1 | S. cerevisiae deletion strains, locus YPL256C, strain CLN2, hits give low values 1.02 | S. cerevisiae deletion strains, locus YPR119W, strain clb2, hits give low values 0.982 | S. cerevisiae deletion strains, locus YPR141C, strain kar3, hits give low values 0.977 | S. cerevisiae deletion strains, locus YPR163C, strain tif3, hits give low values 0.986 | S. cerevisiae deletion strains, locus YPR167C, strain met16, hits give low values 0.993 | S. cerevisiae deletion strains, strain wtn01, hits give low values 1.01 | S. cerevisiae strains, strain wild type, hits give low values 1.01
